High-throughput results: PubChem, National Center for Advancing Translational Sciences (NCATS)
G9a block: blocks human histone lysine methyltransferase G9a; Q96KQ7; G9a H3K9 monomethylation, AlphaScreen, 2 h; actives 8.8% (n = 350,000); Potency, µM (titrated, usually from 102 µM), for the others: at the top dose activity, negative = inhibition, actives largely listed as inhibitors; AID 504332; further: potency means the concentration at half of the fitted maximal effect; nearly all actives have a fitted effect of over 75% in size
Target sequence (Q96KQ7 913-1193 limits assumed): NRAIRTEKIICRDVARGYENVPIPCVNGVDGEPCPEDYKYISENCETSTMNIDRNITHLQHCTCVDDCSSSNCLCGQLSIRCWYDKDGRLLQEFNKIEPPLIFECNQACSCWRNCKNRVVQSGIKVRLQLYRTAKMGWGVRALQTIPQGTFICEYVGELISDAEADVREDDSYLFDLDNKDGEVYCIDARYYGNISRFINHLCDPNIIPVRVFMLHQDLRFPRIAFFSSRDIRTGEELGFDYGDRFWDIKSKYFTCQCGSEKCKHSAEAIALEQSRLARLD
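Enzyme 20 nM + cpd, 15 min RT; add b-H3K9 pep 500 nM / SAM 20 uM; 2 h RT; anti-H3K9me1 Ab 0.5 ug/mL + SA donor / anti-rabbit acceptor beads 20 ug/mL each, 10 min; AlphaScreen read.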
Tau FP inhib: tau fibrillization inhibition (FP); P10636; K18 P301L tau heparin fibrillization, Alexa594 FP, 6 h; Potency, µM (titrated, usually from 57.7 µM), without a hit: top-dose activity, negative = inhibition, usual class: inhibitors; actives 0.39% (n = 280,000); further: potency means the concentration at half of the fitted maximal effect; nearly all actives have a fitted effect of over 55% in size
Target sequence (P10636 561-689 P618L limits assumed): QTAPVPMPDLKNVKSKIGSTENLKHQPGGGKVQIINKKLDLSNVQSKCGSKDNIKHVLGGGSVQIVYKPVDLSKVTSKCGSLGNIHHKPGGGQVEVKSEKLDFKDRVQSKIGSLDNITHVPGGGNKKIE
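K18 P301L tau (15 uM unlabeled/0.24 uM Alexa 594-labeled, final) + compound + heparin 20 uM final; 100 mM NaOAc pH 7; 6 hr 37 C; ThT 30 uM final added, 1 hr RT; FP ex 555/em 632 nm.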
Tau fluor counter: counter-screen for tau fibril formation inhibitors | tau K18 P301L Alexa594 fluorescence, heparin fibrillization | Potency, µM (series often up to 57.7 µM), for inactives: top-dose activity change, negative = decrease | actives 0.93% (n = 280,000); further: potency means the concentration at half of the fitted maximal effect; nearly all actives have a fitted effect of over 55% in size
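Human tau K18 P301L (15 uM unlabeled, 0.24 uM Alexa 594-labeled) in 100 mM sodium acetate pH 7 with 20 uM heparin, 6 hr at 37 C. ThT 30 uM added, 1 hr ambient; Alexa 594 FP and total fluorescence read at 555/632 nm.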
Sfp PPTase inh: blocks B. subtilis Sfp PPTase activity; actives 3.5% (n = 310,000); Q9F4F7; Biochemical Sfp PPTase activity, qHTS; Potency, µM, without a hit: largest response in the series, negative = inhibition, actives largely listed as inhibitors;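 further: the enzyme is Sfp with the accession as filed and its product quenches rhodamine fluorescence; potency means the concentration at half of the fitted maximal effect; 0% = enzyme reaction without inhibitor and -100% = no enzyme wells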
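Step 1, compound plus 15 nM Sfp-PPTase, 15 min, room temperature. Step 2, add rhodamine-CoA (5 uM) and BHQ-2-YbbR (12.5 uM). Step 3, read 525/598 nm fluorescence at 0 and 30 min.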
Tau fibril ThT: blocks human tau fibril formation measured by thioflavin T. actives 2.1% (n = 270,000). P10636. Potency, µM (highest dose often 57.4 µM), for inactives: top-dose activity, negative = inhibition, actives largely listed as inhibitors. recombinant tau K18 P301L (four-repeat tau fragment), heparin-induced fibrillization, ThT fluorescence; further: potency means the concentration at half of the fitted maximal effect; nearly all actives have a fitted effect of over 55% in size
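Heparin-induced (20 uM) aggregation of recombinant human K18 P301L tau, 15 uM unlabeled with 0.24 uM labeled, pH 7 acetate buffer, 6 hr at 37 C with compound. Fibrils quantified by 30 uM ThT fluorescence after 1 hr ambient incubation.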
Coupling enz: counter-screen for Giardia aldolase inhibitors: coupling enzyme system; actives 0.67% (n = 290,000); coupling enzyme system counterscreen, AmpLite Red fluorescence; activity change, negative = inhibition, % at 58.2 µM, hits read low; in the data active means activity change below about -30%
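First, compound is pin-transferred into glyceraldehyde-3-phosphate coupling-enzyme reagent at 57.5 uM final and held 10 min at RT. Next, substrate, coupling system and AmpLite Red are added. After 20 min RT, fluorescence (525/598 nm) is read.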
Active calls of the source: *; [ ] = dose if it differs, or a comment. In the library only some 11% were active in any assay of this set; here they are far more common. Unless noted, the call rests on the fitted dose curve; in most records, active means well fitted curve in the direction sought with a large enough effect; inconclusive means small, poorly fitted or top-dose-only effect, or another doubt; inactive means no such curve, though single readings can be large; an effect the other way counts as inactive or inconclusive. Unless noted, on the % scale 0 is the no-effect control and ±100 the full control effect.

Results for CN(C)S(=O)(=O)c1cccc(NC(=S)N/N=C/c2ccc(O)c(O)c2O)c1 ?
G9a block: 3.2µM*; Tau FP inhib: 7.1µM*; Tau fluor counter: 13µM*[quencher]; Sfp PPTase inh: 3.2µM*; Tau fibril ThT: 3.2µM*; Coupling enz: -56*

How did COC(=O)C1=C(N)OC2=C(C(=O)CC(C)(C)C2)C1c1cc2c(cc1Cl)OCO2 (stereo unspecified) do in these assays?
G9a block: inconclusive; Sfp PPTase inh: -1%; Coupling enz: 2

Results for CNc1nc(-c2ccccc2C)nc2ccccc12 ?
G9a block: -2%[0.501 µM]; Sfp PPTase inh: inconclusive; Coupling enz: 0

What do the screens show for `Cc1cc(C(=O)O)cc(S(=O)(=O)Nc2ccccc2C(=O)NC(C)c2ccccc2)c1C` (stereo unspecified)?
G9a block: -8%; Sfp PPTase inh: 7%; Coupling enz: 6

Results for O=c1c(N2CCN(c3ccc(F)cc3)CC2)csc2ccc(F)cc12 ?
G9a block: -5%[59 µM]; Tau FP inhib: inconclusive; Tau fluor counter: inconclusive; Tau fibril ThT: 5µM*

Results for Cc1nnc(NC(=O)c2c(-c3ccccc3)noc2C)s1 ?
G9a block: -13%[0.0925 µM]; Tau FP inhib: -4%; Tau fluor counter: -3%; Sfp PPTase inh: 3%; Tau fibril ThT: -4%; Coupling enz: 5

What do the screens show for `Cc1ccc(-c2nnc(Nc3cccc(C(F)(F)F)c3)c3ccccc23)cc1S(=O)(=O)N1CCOCC1`?
G9a block: 2%[59 µM]; Tau FP inhib: inconclusive; Tau fluor counter: inconclusive; Tau fibril ThT: -15%

Results for CC1=CC(=O)C=C(C)C1=NOc1ccccc1[N+](=O)[O-] ?
G9a block: 25µM*; Tau FP inhib: inconclusive; Tau fluor counter: inconclusive; Sfp PPTase inh: 5.6µM*; Tau fibril ThT: inconclusive; Coupling enz: -37*

How did COc1cc(/C=C/c2sc3ccccc3[n+]2CCCS(=O)(=O)[O-])ccc1O do in these assays?
G9a block: 11µM*; Tau FP inhib: 5%; Tau fluor counter: -1%; Sfp PPTase inh: 6.3µM*; Tau fibril ThT: 6%; Coupling enz: -34*

Results for Cc1nc2sc(C(=O)c3ccccc3)c(N)c2c(C)c1C ?
G9a block: -13%; Tau FP inhib: -5%; Tau fluor counter: -14%; Sfp PPTase inh: -6%; Tau fibril ThT: 1%; Coupling enz: 0

How did CN(NC(=O)c1ccccc1)c1ncc(C(F)(F)F)cc1Cl do in these assays?
G9a block: 1%; Tau FP inhib: 8%; Tau fluor counter: -6%; Sfp PPTase inh: 7%; Tau fibril ThT: -5%; Coupling enz: 0

Results for O=S(=O)(c1ccc(Br)cc1)c1nc(-c2cccs2)oc1SCc1ccccc1F ?
G9a block: 5%[59 µM]; Tau FP inhib: inconclusive; Tau fluor counter: inconclusive; Tau fibril ThT: -7%

What do the screens show for `COCCSc1nnc(NC(=O)c2cc(C(=O)OC)cc([N+](=O)[O-])c2)s1`?
G9a block: 50µM*; Tau FP inhib: 6%; Tau fluor counter: -16%; Sfp PPTase inh: 8%; Tau fibril ThT: inconclusive; Coupling enz: 10

How did Cc1cccc(OCCn2cc(/C=N/NC(=O)c3ccncc3)c3ccccc32)c1 do in these assays?
G9a block: 23%[59 µM]; Tau FP inhib: 2%; Tau fluor counter: 16µM*[quencher]; Sfp PPTase inh: -15%; Tau fibril ThT: inconclusive; Coupling enz: 6

Results for Cc1nn(-c2ccccc2)c(C)c1/C=N/n1c(-c2ccncc2)n[nH]c1=S ?
G9a block: 2.2µM*; Tau FP inhib: -6%; Tau fluor counter: -10%; Sfp PPTase inh: -18%; Tau fibril ThT: -4%; Coupling enz: 0

What do the screens show for `O=C(Cn1cnc2ccc(Cl)cc2c1=O)NC1CCS(=O)(=O)C1` (stereo unspecified)?
G9a block: -4%

How did CCN(CC)S(=O)(=O)c1ccc(NN=C2CCN(C)CC2)c([N+](=O)[O-])c1 do in these assays?
G9a block: 35µM*; Tau FP inhib: 1%; Tau fluor counter: -13%; Sfp PPTase inh: 5%; Tau fibril ThT: -16%; Coupling enz: 0

What do the screens show for `Cc1c(Cl)cccc1NS(=O)(=O)c1ccc2c(c1)C1C=CCC1C(c1ccc(C(=O)O)cc1)N2` (stereo unspecified)?
G9a block: 2.8µM*; Tau FP inhib: inconclusive; Tau fluor counter: inconclusive; Sfp PPTase inh: inconclusive; Tau fibril ThT: 25µM*; Coupling enz: 0

How did COc1cccc(CNCCCSc2nnnn2C)c1 do in these assays?
G9a block: -25%[59 µM]; Tau FP inhib: 7%; Tau fluor counter: 6%; Tau fibril ThT: 0%

Results for CN(C(=O)c1ccccc1[N+](=O)[O-])c1ccccc1C(=O)NCc1ccccc1 ?
G9a block: 10%; Sfp PPTase inh: 15%

What do the screens show for `C/C(=N\Nc1ccc(C)c(Cl)c1)c1ccncc1`?
G9a block: 22µM*; Sfp PPTase inh: -4%; Coupling enz: -11

How did Cc1ccc(N2C(N)=C(C#N)C(c3cccs3)C3=C2CC(C)(C)CC3=O)cc1 (stereo unspecified) do in these assays?
G9a block: inconclusive; Tau FP inhib: -18%; Tau fluor counter: -25%; Sfp PPTase inh: -25%; Tau fibril ThT: 25µM*; Coupling enz: -8

What do the screens show for `C/C(=N\NC(=O)c1ccc([N+](=O)[O-])cc1)c1c(O)cc(C)oc1=O`?
G9a block: -35%; Tau FP inhib: 9%; Tau fluor counter: -15%; Sfp PPTase inh: 14%; Tau fibril ThT: 4.5µM*; Coupling enz: 3

How did COc1ccc(N2CCN(C(CNC(=O)CC(C)(C)C)c3ccc4c(c3)OCO4)CC2)cc1 (stereo unspecified) do in these assays?
G9a block: -20%; Sfp PPTase inh: 6%; Coupling enz: 3

Results for COc1ccccc1C(=O)NC(CCSC)C(=O)OC(C)C(=O)NC1CC1 (stereo unspecified) ?
G9a block: 19%[2.33 µM]

Results for CCOC(=O)N1CCC(Nc2c(-c3ccccc3)c(=O)c2=O)CC1 ?
G9a block: 56µM*; Tau FP inhib: 5%; Tau fluor counter: -17%; Sfp PPTase inh: 18%; Tau fibril ThT: -22%; Coupling enz: 2

What do the screens show for `CCCS(=O)(=O)N1CCN(CC2CC3C=CC2C3)CC1` (stereo unspecified)?
G9a block: 5.6µM*; Tau FP inhib: 2%; Tau fluor counter: 5%; Sfp PPTase inh: -26%; Tau fibril ThT: 2%; Coupling enz: 0
